Most compounds without a hit are left out; they make up all but 2.2% or so of the library.
MEKK3 PB1 HTS = MEKK3-MEK5 PB1 interaction, increase or decrease; Q99759; bead-based flow cytometry, Alexa488-MEK5 binding to MEKK3; actives lie on both sides; 0 = blocked by unlabeled MEK5, 100 = vehicle; binding response (% of control), % at 10 µM; actives 1.4% (n = 290,000);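 active = binding response more than 3 SD above or below the average of its plate-row segment, actives on both sides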;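 note: Alexa488 bead fluorescence after subtracting the streptavidin-only scavenger bead signal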
Target sequence (Q99759 whole entry, looked up): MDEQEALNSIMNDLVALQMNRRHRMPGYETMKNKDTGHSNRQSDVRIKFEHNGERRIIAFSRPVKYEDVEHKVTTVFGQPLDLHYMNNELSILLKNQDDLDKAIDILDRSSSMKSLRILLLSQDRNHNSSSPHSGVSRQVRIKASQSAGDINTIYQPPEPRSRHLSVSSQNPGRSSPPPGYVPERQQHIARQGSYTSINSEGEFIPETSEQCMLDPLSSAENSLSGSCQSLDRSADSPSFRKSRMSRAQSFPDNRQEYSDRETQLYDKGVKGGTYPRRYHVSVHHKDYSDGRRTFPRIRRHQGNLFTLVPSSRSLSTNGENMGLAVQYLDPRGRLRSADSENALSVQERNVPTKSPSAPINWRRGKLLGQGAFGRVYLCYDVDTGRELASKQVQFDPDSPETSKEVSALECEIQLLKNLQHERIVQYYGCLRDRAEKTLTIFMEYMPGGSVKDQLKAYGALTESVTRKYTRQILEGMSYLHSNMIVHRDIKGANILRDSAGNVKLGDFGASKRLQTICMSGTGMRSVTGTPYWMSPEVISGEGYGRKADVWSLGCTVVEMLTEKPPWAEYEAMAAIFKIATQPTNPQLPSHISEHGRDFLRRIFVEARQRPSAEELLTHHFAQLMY
VLA-4 inh = inhibition in a human VLA-4 binding assay. AID 2557. inhibition, % (about 7 µM as worked out from the volumes in the protocol). P13612. actives 0.2% (n = 330,000). VLA-4 expressing cells, ligand binding flow cytometry; in the data active = inhibition above about 50%
MEKK2wt PB1 HTS = raises or lowers MEK5 binding to wildtype human MEKK2 PB1 domain | Q9Y2U5 | bead flow cytometry, Alexa488-MEK5 binding to MEKK2 WT; actives lie on both sides | binding response (% of control), % at 10 µM | actives 1.1% (n = 290,000); in the data active = binding response below about 67% or above about 130%
MEKK2 mut-MEK5 = signal of MEK5 binding to mutant human MEKK2 PB1 domain; bead flow cytometry, Alexa488-MEK5 binding to MEKK2 mutant; percent response, % at 10 µM; actives 0.35% (n = 290,000); AID 1530; in the data active = percent response above about 24%, passing the limit was not always enough
MEKK2wt confirm = raises or lowers MEK5 binding to wildtype human MEKK2, retest | shares compounds with MEKK3 PB1 HTS | binding response (% of control), % at 10 µM | bead flow cytometry, Alexa488-MEK5 binding to MEKK2 WT; actives lie on both sides | AID 1892 | actives 2.4% (n = 5,900); in the data active = binding response below about 16% or above about 210%; inactive = in between
MEKK2mut-MEK5 = signal of MEK5 binding to mutant human MEKK2, retest | actives 2% (n = 5,900) | percent response, % at 10 µM | bead flow cytometry, Alexa488-MEK5 binding to MEKK2 mutant | shares compounds with MEKK3 PB1 HTS; in the data active = percent response mostly above about 71%, no sharp cut-off; inactive = mostly below about 38%;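 note: higher means compound restores mutant binding toward wildtype level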
MEKK3-MEK5 inh = confirmation of inhibitors of MEK5 binding to human MEKK3; bead flow cytometry, Alexa488-MEK5 binding to MEKK3; active compounds read low; shares compounds with MEKK3 PB1 HTS; binding response (% of control), % at 10 µM; actives 1.8% (n = 5,900);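 active = binding response below 72% of control, or above a set upper limit, though filed actives all read lower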;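 note: 100% = DMSO only wells and 0% = binding blocked by excess unlabeled MEK5; lower values mean stronger disruption of MEK5 binding to MEKK3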
Active calls of the source: *; nt = no result shown; [ ] = dose if it differs, or a comment.

SMILES | MEKK3 PB1 HTS | VLA-4 inh | MEKK2wt PB1 HTS | MEKK2 mut-MEK5 | MEKK2wt confirm | MEKK2mut-MEK5 | MEKK3-MEK5 inh
COc1ccc(CC(=O)NNc2ncnc3c2cnn3-c2ccc(C)cc2)cc1 | 96 | 18 | 95 | 0 | nt | nt | nt
CC1(C)CC(=O)C2=C(C1)Nc1ccccc1NC2c1cccs1 (configuration not stated) | 107 | -1 | 104 | 3 | nt | nt | nt
Fc1ccccc1OCCCCCCN1CCCC1 | 106 | 6 | 141* | 22 | 138 | 18 | 110
Cc1ccc(OC(F)F)c(NC(=O)Nc2cccc(C(F)(F)F)c2)c1 | 108 | -6 | 203* | 55* | 134 | 6 | 103
CC(=O)Nc1ccc(S(=O)(=O)NCc2ccc3c(c2)cc(C)n3C)cc1 | 70*[inhibitor] | -4 | 50*[inhibitor] | -14 | 90 | -9 | 97
COc1ccccc1CN1CCNC(=O)C1CC(=O)NC1CCCCCC1 (configuration not stated) | 100 | -3 | 117 | 11 | nt | nt | nt
CN(C)CCCN(C(=O)c1ccc(S(=O)(=O)N(C)C2CCCCC2)cc1)c1nc2ccc(Br)cc2s1 | 103 | -6 | 195* | 32* | 174 | 29 | 74
Cc1cc(C)cc(NC(=O)Nc2ccc(-n3ccc(C(F)(F)F)n3)cc2)c1 | 71 | 3 | 97 | -35 | nt | nt | nt
CC(C)(C)c1ccc(CNc2ccc([N+](=O)[O-])cn2)cc1 | 145* | 11 | 118 | 3 | 106 | 1 | 106
Cn1cc(C(=O)c2cccc(Cl)c2)cc1C#N | 109 | -3 | 105 | 2 | nt | nt | nt
COc1cccc2sc(N(CCCN(C)C)C(=O)c3sc4ccccc4c3Cl)nc12 | 119 | 6 | 211* | 63* | 125 | 16 | 108
CC(/C=C/c1ccco1)=N\NC(=O)C(O)c1ccccc1 (configuration not stated) | 133* | 6 | 110 | 0 | 104 | 11 | 99
CCOC(=O)CCC(NC(=O)CCCC(=O)NC(CCC(=O)OCC)C(=O)OCC)C(=O)OCC (configuration not stated) | 129* | 5 | 108 | 1 | 104 | -1 | 108
N#CC1(C#N)C(c2ccccc2)OC23CCCCCC2C1(C#N)C(=N)O3 (configuration not stated) | 102 | 20 | 113 | 10 | nt | nt | nt
CCCC1CCc2[nH]nc(C(=O)NN)c2C1 (configuration not stated) | nt | -16 | nt | nt | nt | nt | nt
COc1ccc(C(CCN2CCN(c3ccccc3)CC2)c2c(OC)cc(OC)c3c(-c4ccccc4)cc(=O)oc23)cc1 (configuration not stated) | 70 | 6 | 77 | 3 | nt | nt | nt
COC(=O)C(F)(F)Sc1c(C)[nH]c2ccccc12 | 79*[inhibitor] | 10 | 86 | -8 | 105 | 9 | 106
Cc1ccc(NC(=O)c2c3c(nc4ccccc24)CCC3)cc1 | 72*[inhibitor] | -3 | 84 | -2 | 107 | 5 | 103
CCOC(=O)c1nc2ccccc2s1 | 2.0*[inhibitor] | 5 | 2.0*[inhibitor] | -69 | 102 | 1 | 103
CCN(CC)CCNC(=O)c1cc2c(s1)-c1ccccc1SC2 | 107 | 14 | 146* | 25* | 129 | 13 | 105
Cc1cccc(NC(=O)C2CCCN2S(=O)(=O)c2ccc3c(c2)n(C)c(=O)c(=O)n3C)c1 (configuration not stated) | 66 | 9 | 73 | -8 | nt | nt | nt
CCOC(=O)N1CCC2(CC1)NCCc1c2[nH]c2ccccc12 | 97 | 16 | 92 | -4 | nt | nt | nt
CSCC[C@H](NC(=O)c1ccc(OCC2CCCO2)cc1)c1nc2ccccc2[nH]1 (some centres not stated) | nt | 0 | nt | nt | nt | nt | nt
CCOC(=O)c1c(NC(=O)CSc2nnc3c(n2)[nH]c2ccccc23)sc2c1CCN(C)C2 | 107 | -9 | 144* | 15 | 137 | 20 | 102
CC1CCN(CCCNC(=O)c2ccc(Cn3c(=S)[nH]c4ccc(Br)cc4c3=O)cc2)CC1 | 103 | 17 | 166* | 38 | 190 | 50 | 108
SMILES | MEKK3 PB1 HTS | VLA-4 inh | MEKK2wt PB1 HTS | MEKK2 mut-MEK5 | MEKK2wt confirm | MEKK2mut-MEK5 | MEKK3-MEK5 inh
CC(=O)c1ccc(OCC(=O)Nc2ccc3c(c2)CCC3)cc1 | nt | 5 | nt | nt | nt | nt | nt
CNC(=S)N/N=C(\C)c1ccccc1 | 132* | 1 | 128 | 28 | 109 | 2 | 103
Nc1cc(=O)[nH]c(SCC(=O)c2ccc(F)cc2)n1 | 106 | 19 | 105 | 8 | nt | nt | nt
CCOC(=O)c1c(C)oc2cc(Cl)c(O)c(CN(C)C)c12 | 128* | 0 | 131 | 27 | 108 | 11 | 106
Cc1occc1-c1nnc(SCC(=O)Nc2ccccc2)n1Cc1ccccc1 | 99 | -11 | 100 | 2 | nt | nt | nt
Cc1c(Cl)cccc1NC(=O)C1CCN(S(C)(=O)=O)CC1 | 104 | -5 | nt | 254* | 104 | 2 | 106
COc1ccc(NC(=O)N(Cc2cc3cc(C)ccc3[nH]c2=O)CC2CCCO2)cc1 (configuration not stated) | 130* | -5 | 119 | 30 | -4.0*[inhibitor] | -2 | 86
Cc1sc(NC(=O)CSc2nnc(C(C)C)n2C)c(C#N)c1C | 106 | -13 | 104 | 3 | nt | nt | nt
OC(COc1cccc2ccccc12)CN1CCN(c2cccc(Cl)c2)CC1 (configuration not stated) | 100 | 18 | 99 | 6 | nt | nt | nt
COc1ccc(-c2csc(NC(=O)COC(=O)c3ccco3)n2)cc1 | 138* | 5 | 107 | 0 | 105 | 1 | 103
Cc1cc(N)n(-c2ccccc2)n1 | nt | 6 | nt | nt | nt | nt | nt
C=CCc1ccccc1OCC(O)CN1CCN(CCN2C(=O)c3cccc4cccc(c34)C2=O)CC1 (configuration not stated) | 111 | 29 | 193* | 23 | 155 | 17 | 105
Cc1ccc(NC(=O)c2cc(S(=O)(=O)NCCC3=CCCCC3)ccc2F)cc1 | 128* | 17 | 109 | 0 | 98 | -6 | 104
CC1(C)NC(=O)N(CC(=O)Nc2ccc(-n3cnnn3)cc2)C1=O | nt | -6 | nt | nt | nt | nt | nt
COCCN(C(=O)C1CC1)c1nnc(-c2cccc(C)c2)s1 | 0.0*[inhibitor] | 10 | 0.0*[inhibitor] | -21 | 109 | 15 | 110
CSc1cccc(NC(=O)CCNS(=O)(=O)c2ccc3[nH]c(=O)oc3c2)c1 | 102 | 15 | 105 | 1 | nt | nt | nt
N=C1CCCN1CC(=O)c1ccc(Cl)cc1 | 131* | 6 | 106 | 0 | 95 | -6 | 96
O=C(Nc1ccc2c(c1)OCO2)c1ccc(NC2CC2)c([N+](=O)[O-])c1 | 151* | 20 | 112 | 1 | 100 | -7 | 101
O=C1CCCc2c1[nH]c1ccccc21 | 128* | 1 | 104 | 6 | 107 | 4 | 102
Cc1cc(NC(=O)c2cccc([N+](=O)[O-])c2)n(-c2ccccc2)n1 | 101 | 9 | 99 | 1 | nt | nt | nt

Source: PubChem
